About 3,100 (0.84%) of roughly 370,000 compounds were called active.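 How the source made its calls: active means inhibition above the mean of compounds lying between control limits plus 3 SD, set per campaign (cut at about 8.5% in these data); inactive means the rest.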 This excerpt belongs to a sample that is enriched for actives.

Disintegrin and metalloproteinase domain-containing protein 17 (Homo sapiens), sequence (P78536 215-824 limits assumed): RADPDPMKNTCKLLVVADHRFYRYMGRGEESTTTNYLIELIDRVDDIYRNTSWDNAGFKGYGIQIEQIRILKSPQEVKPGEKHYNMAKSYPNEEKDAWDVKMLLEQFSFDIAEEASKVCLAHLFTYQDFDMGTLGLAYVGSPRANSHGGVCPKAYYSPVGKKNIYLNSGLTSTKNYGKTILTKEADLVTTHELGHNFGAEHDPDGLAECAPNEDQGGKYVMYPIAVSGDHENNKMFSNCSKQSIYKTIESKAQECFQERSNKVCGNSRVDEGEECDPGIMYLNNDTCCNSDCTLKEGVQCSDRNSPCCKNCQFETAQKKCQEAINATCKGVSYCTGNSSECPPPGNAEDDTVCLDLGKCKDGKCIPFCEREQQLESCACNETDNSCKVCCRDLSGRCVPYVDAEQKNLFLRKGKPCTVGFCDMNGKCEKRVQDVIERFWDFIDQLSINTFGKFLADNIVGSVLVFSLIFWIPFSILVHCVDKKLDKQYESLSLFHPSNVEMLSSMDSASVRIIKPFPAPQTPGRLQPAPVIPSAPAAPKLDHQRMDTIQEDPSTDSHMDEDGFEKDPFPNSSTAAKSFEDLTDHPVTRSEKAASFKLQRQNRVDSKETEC

The assay has as its target Disintegrin and metalloproteinase domain-containing protein 17 (Homo sapiens) (UniProt P78536). Put plainly: ADAM17 inhibitors, primary screen, biochemical, QFRET (AID 720648).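 Further: 0% = DMSO-only wells as the low control.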 The conditions noted are these: recombinant ADAM17, EDANS/DABCYL FRET peptide cleavage; at 6.95 µM; active compounds read high.
Broadly, the inhibition is the drop in the measured response relative to a control, in per cent. On to `CCn1c(SCC(=O)c2ccc(Cl)s2)nnc1-c1cccs1`, for which the inhibition is -2.07% (inactive). Then `CC(C)N(C(=O)[C@H]1C[C@H](CC(=O)NCCC2=CCCCC2)C(=O)N2CCc3c([nH]c4cc(CCC(=O)N(C)C)ccc34)[C@]12C)C(C)C`, with -3.26% (inactive); and `CCN1C(=O)[C@H]2[C@@H](c3ccc(-c4ccc(OC)cc4)cc3)N[C@@](Cc3ccccc3)(C(=O)OC)[C@H]2C1=O`, with -1.71% (inactive); and `N#C/C(=C/c1ccc(N2CCCCC2)o1)C(=O)NCCc1c[nH]c2ccccc12`, with 15.4% (active). With `O=C(Nc1cc(Cl)cc(Cl)c1)OCCN1CCCC12CCC(c1ccccc1)CC2` (configuration not stated) the figure was 1.56% (inactive); with `CN(C(=O)c1cccc(NC(=O)Cc2ccc([N+](=O)[O-])cc2)c1)C1CCC1`, 3.46% (inactive). Then `COC(=O)c1cccc(Cn2ccc3ccc(-c4ccc5ccn(C(=O)C6CCCCC6)c5c4)cc32)c1`, with -4.69% (inactive); and `CCN(Cc1ccccc1)S(=O)(=O)c1cc(C(=O)O)ccc1OC`, with 0.35% (inactive). In the case of `Cc1cc(NC(=O)CSCC(=O)NC(C)c2ccccc2)no1` (configuration not stated), the inhibition is -2.03% (inactive).

Regarding `Cc1ccc(C)c(-n2c(SCC(=O)O)nc3sc4c(c3c2=O)CCCC4)c1`, the inhibition was 0.43% (inactive). For the compound `O=C(CSCc1ccc(Br)cc1)Nc1ccc(S(=O)(=O)N2CCCCCC2)cc1`, the inhibition is 12.9% (active). With `COC(=O)[C@@]12CCCCC=C1N(CCc1ccc(Cl)cc1)C(=O)[C@H]2CC(=O)NCc1ccc(OC)c(OC)c1` the figure was -0.2% (inactive); with `CC(C)N1CCCCC(NC(=O)C(C)(C)C)C1=O` (configuration not stated), -2.39% (inactive); with `O=C(Nc1ccc(F)cc1)N1CCCC(c2nc3c(nnn3Cc3ccccc3Cl)c(=O)[nH]2)C1` (configuration not stated), -4.29% (inactive).

On to `O=C1C(=O)N(Cc2ccc(-c3ccsc3)cc2)c2ccc(OC(F)(F)F)cc21`, for which the inhibition is 1.76% (inactive). Then `O=C(COC(=O)CCCSc1nc2ccccc2[nH]1)Nc1ccc(Oc2ccccc2)cc1`, with 10.8% (active); and `O=C1CCC(C(=O)OCC(=O)Nc2ccc(OC(F)F)cc2)=NN1`, with 5.95% (inactive). With `Cc1ccc(C)c(NC(=S)NCC(c2cccnc2)N2CCOCC2)c1` (configuration not stated) the figure was 4.64% (inactive); with `CC1C(=O)N(Cc2cn(Cc3ccco3)nn2)CCS(=O)(=O)N1Cc1ccc(-c2cccc(CO)c2)cc1` (configuration not stated), 0.84% (inactive). Then `CCCOc1ccc(Oc2c(Cl)cnn(Cc3cccc4ccccc34)c2=O)cc1`, with -6.8% (inactive). Turning to `COC(=O)c1ccccc1Sc1c(/C=N/OCc2ccc(Cl)cc2)c(C(F)(F)F)nn1C`, the inhibition was -4.94% (inactive). `COc1ccc(Cn2cc(CN3CCS(=O)(=O)N(Cc4ccc(-c5cccc(Cl)c5)cc4)C(C)C3=O)nn2)cc1` (configuration not stated): the inhibition was 10% (active).

As for `CCOc1c(Br)cc(/C=C2\C(=O)N(CCC#N)N=C2C)cc1OC`, the inhibition was 8.65% (active). Then `CN(CCO)c1cccc2c1S(=O)(=O)N(Cc1cn(Cc3ccc(C(F)(F)F)cc3)nn1)Cc1ccccc1O2`, with -1.94% (inactive).

`O=S(=O)(Nc1ccc(Oc2ncccn2)c(Cl)c1)c1ccc(F)cc1`: the inhibition was -3.11% (inactive). `Cc1ccc(NC(=O)CCNS(=O)(=O)c2ccc3c(c2)oc(=O)n3C)cc1C`: the inhibition is 1.53% (inactive). As to `COc1ccc(OC)c(-c2c(=O)n(OCc3ccccc3Br)c3ccccc3[n+]2[O-])c1`, the inhibition is 0.86% (inactive). With `C#CCN(C[C@@H]1[C@@H](OC(=O)NC2CC2)[C@@H](OC(=O)NC2CC2)Cn2c(=O)ccc(=O)n21)S(=O)(=O)c1ccc(C)cc1` the figure was -1.79% (inactive).

On to `Cc1ccc(C(=O)NC23CC4CC(CC(C4)C2)C3)c(Cl)c1`, for which the inhibition is -1.94% (inactive).

As for `COc1ccc(CN2C(=O)N3Cc4cc(OC)ccc4C3CS2(=O)=O)cc1` (configuration not stated), the inhibition was -0.79% (inactive). As to `Cc1cc(C)nc(NC(=S)N2CCN(c3ccc(C(F)(F)F)cn3)CC2)c1`, the inhibition is -0.9% (inactive). With `C=CS(=O)(=O)N(Cc1nnn(Cc2ccccc2)c1Br)[C@H](C(=O)OC)C(C)C` the figure was 2.02% (inactive); with `COc1ccc2c(C(C)c3ccc(N)cc3)cn(C)c2c1` (configuration not stated), 1.72% (inactive); with `COc1ccc(CC(N)c2csc(NC(=O)NC(c3ccccc3)c3ccccc3)n2)cc1` (configuration not stated), 8.79% (active). `C[C@@H](NC(=O)c1nc[nH]c1C(=O)N1CCN(C(=O)OC(C)(C)C)CC1)c1ccccc1`: the inhibition was -5.12% (inactive). With `CC(=O)Nc1ccc(C(=O)CSc2nnc(Cc3ccccc3)o2)cc1` the figure was 2.43% (inactive); with `CCOC(=O)N1CCN(C(=O)C[C@@H]2C(=O)N(CCc3ccc(Cl)cc3)C3=CCCC[C@]32C(=O)OCC)CC1`, -1.27% (inactive). Turning to `Nn1c(SCC(=O)Nc2cccc3ccccc23)nnc1-c1cc(-c2ccc(F)cc2)n[nH]1`, the inhibition is -1.2% (inactive).

`COc1ccc(Cn2cc(COC(=O)N(C)Cc3ccccc3)nn2)cc1`: the inhibition was -3.38% (inactive). Turning to `COC(=O)C[C@@H]1CC[C@@H]2[C@@H](COc3ccc(NC(=O)Nc4ccc(F)c(F)c4)cc3C(=O)N2C)O1`, the inhibition was 1.31% (inactive). With `CC(CCN1CCC(C(O)(c2ccccc2)c2ccccc2)CC1)Oc1ccc([N+](=O)[O-])cc1Cl` (configuration not stated) the figure was 6.8% (inactive); with `COc1cc(/C=N/n2c(C)n[nH]c2=S)ccc1OCc1ccccc1`, 10.8% (active); with `CC(CCN1CCC(C(O)(c2ccccc2)c2ccccc2)CC1)Oc1ccc(Cl)cc1` (configuration not stated), 4.85% (inactive). With `COC(=O)C1CN(Cc2ccc(F)cc2)CCS(=O)(=O)N1Cc1ccc(Cl)cc1` (configuration not stated) the figure was -3.73% (inactive); with `C[C@@H](NC(=O)c1ccccc1OCC(=O)Nc1ccc(I)cc1)C(=O)N(C)Cc1ccccc1`, 2.09% (inactive); with `COc1ccc(S(=O)(=O)Nc2ccc(O)c(Sc3nc4ccccc4s3)c2)cc1`, 9.23% (active). With `Cc1ccc(-n2c(SCC(=O)Nc3ccc(S(=O)(=O)Nc4nccs4)cc3)nnc2-c2ccncc2)cc1` the figure was -0.27% (inactive); with `C[C@H]1CN(c2ccc(Br)cc2)C(=O)[C@@H]1CC(=O)Nc1ccc(Br)cc1`, -0.38% (inactive). As for `CCC[C@H]1C(=O)CC[C@@]23CCCN2C(=O)CCC[C@@H]13`, the inhibition is -0.61% (inactive).

For the compound `Cc1cc(NC(=O)CN2C(=O)NC(CC(C)C)C2=O)no1` (configuration not stated), the inhibition is 10.8% (active). With `O=C(CC(=O)N/N=C\c1cccc(Cl)c1Cl)NCc1ccccc1` the figure was -1.85% (inactive); with `CC(=O)C1(C(=O)Nc2nccs2)CC(c2ccccc2C(F)(F)F)=NO1` (configuration not stated), -1.77% (inactive).

`C(=C\c1ccccc1)/CSc1nnc(-c2cccnc2)n1Cc1ccco1`: the inhibition is -2.99% (inactive). Then `Cc1ccc(C(=O)NCC(=O)O)s1`, with 3.71% (inactive); and `c1coc(CCNc2ncnc3ccc(-c4ccc5c(c4)OCO5)cc23)c1`, with -61.9% (inactive); and `Cc1ccc(Cn2cc(CN3[C@@H](CC(C)C)COc4ccc(Cl)cc4S3(=O)=O)nn2)cc1`, with -0.49% (inactive). With `C=CCC[C@@H](Cc1ccc(F)cc1)C(=O)O[C@H](CNC(=O)[C@H](CC=C)CC(=O)N(CCO)Cc1ccccc1)c1ccccc1` the figure was 13.4% (active); with `Cc1ccccc1NC(=O)Cn1nnc(-c2ccccc2F)n1`, 1.5% (inactive); with `CCOC(=O)[C@]12CCCC3=C1N(CCC3)C(=O)[C@@H](CC(=O)N1CCSCC1)C2`, 0.18% (inactive).

Regarding `O=C1CC[C@@]23CCCN2C(=O)CCC[C@H]3[C@H]1Cc1ccccc1`, the inhibition was -7.14% (inactive).

In the case of `Cc1c[nH]c2cccc(-c3ccc(Cl)cc3)c12`, the inhibition was -9.67% (inactive).

As for `COc1ccc(NC(=O)COC(=O)CNC(=O)C2CCCCC2)cc1`, the inhibition is -0.83% (inactive). With `COC(=O)C1CN(CC(C)C)CCS(=O)(=O)N1Cc1ccc(F)cc1` (configuration not stated) the figure was -5.05% (inactive); with `O=C(CSc1nc(Nc2ccccc2)nc(N2CCOCC2)n1)Nc1cc(Cl)ccc1O`, 10.2% (active); with `O=C(NC1CCCC1)C1CSCCS(=O)(=O)N1Cc1ccccc1` (configuration not stated), -0.05% (inactive). With `CC(C)C(=O)Nc1cccc(NC(=S)NC(=O)C(c2ccccc2)c2ccccc2)c1`, the inhibition is 9.39% (active). With `COc1ccc(CSc2nnc(SCC(=O)Nc3ccccc3C(F)(F)F)s2)cc1` the figure was 1.07% (inactive); with `COc1ccccc1C(=O)NC1CCCCN(C(C)C)C1=O` (configuration not stated), -7.08% (inactive). Regarding `Cc1cc(C)c(C#N)c(SCc2[nH]nc3c2C(c2ccccc2)C(C#N)=C(N)O3)n1` (configuration not stated), the inhibition was 12.4% (active). In the case of `CC(C)(C)c1ccc(Cn2nnc3c(=O)[nH]c(C4CCCN(C(=O)c5ccco5)C4)nc32)cc1` (configuration not stated), the inhibition was -1.56% (inactive). Regarding `Cc1cc(=O)[nH]c(SCC(=O)Nc2ccc(F)cc2F)n1`, the inhibition is 6.65% (inactive). With `CCOc1ccccc1CNS(=O)(=O)c1cc(-c2cc(C)no2)ccc1C` the figure was 10.2% (active); with `Cc1cc(-c2ccc(C)c(S(=O)(=O)NCCCN(Cc3ccccc3)C(C)C)c2)on1`, -3.83% (inactive). With `CN(C)S(=O)(=O)c1cccc(C(=O)N/N=C\c2ccco2)c1` the figure was 1.33% (inactive); with `CC(C)(C)CC(=O)Nc1nc(C(N)Cc2ccc(C(F)(F)F)cc2)cs1` (configuration not stated), -1.9% (inactive).

For the compound `O=C(OCc1ccc(-c2ccccc2)cc1)c1cccc(O)c1`, the inhibition was 9.14% (active). In the case of `CCS(=O)(=O)Nc1ccc(C2=NN(S(=O)(=O)c3ccc(F)cc3)C(c3ccco3)C2)cc1` (configuration not stated), the inhibition was 3.46% (inactive). With `COC1=C[C@H](C(=O)NCCNC(C)=O)[C@H](C)[C@@H](c2ccccc2)CC1=O` the figure was -1.19% (inactive).

As to `O=C1CSC(c2ccc(Cl)cc2)N1` (configuration not stated), the inhibition is -1% (inactive). Then `O=C(COc1ccc(Cl)cc1)N1CCN(c2cccc(C(F)(F)F)c2)CC1`, with 13.9% (active); and `O=C(CNS(=O)(=O)c1ccccc1F)N1CCN(c2ccccn2)CC1`, with -2.81% (inactive).

For `C=CCOc1ccccc1/C=N/NC(=O)Cc1ccccc1`, the inhibition was 11.4% (active). On to `COc1ccc(-c2cc(-c3nnc(SCC(=O)Nc4cccc5ccccc45)n3N)[nH]n2)cc1`, for which the inhibition is -3.93% (inactive). Regarding `C[C@@H]1CN([C@H](C)CO)C(=O)c2cc(-c3ccc(F)cc3)cnc2O[C@H]1CN(C)C(=O)c1ccc(F)cc1`, the inhibition was 11.7% (active). Consider `Cc1ccc(CC2(C)C(=O)Nc3ccc(OC(F)(F)F)cc32)cc1` (configuration not stated), for which the inhibition was 8.02% (inactive). On to `COc1ccc(-c2cc(-c3nnc(SCc4ccc([N+](=O)[O-])cc4)n3N)[nH]n2)cc1`, for which the inhibition is -2.61% (inactive). Regarding `CN1C(=O)c2cc(NS(C)(=O)=O)ccc2OC[C@@H]2O[C@@H](CC(=O)NCc3ccc(-c4ccccc4)cc3)CC[C@H]21`, the inhibition was -3.9% (inactive).

The values above are taken from PubChem BioAssay AID720648 (The Scripps Research Institute Molecular Screening Center, 2013).
